Assay outcomes as filed in PubChem BioAssay.
AmpC no deterg: qHTS Inhibitors of AmpC Beta-Lactamase (assay without detergent); AmpC nitrocefin hydrolysis, absorbance 480 nm, 0.0001% Triton; Potency, µM (titrated, usually from 57.1 µM), most hits filed as inhibitors; AID 485341, 2010; 330,000 tested, 0.52% active; P00811; further: nearly all actives have a fitted effect of over 20% in size
Target sequence (P00811 whole entry, looked up): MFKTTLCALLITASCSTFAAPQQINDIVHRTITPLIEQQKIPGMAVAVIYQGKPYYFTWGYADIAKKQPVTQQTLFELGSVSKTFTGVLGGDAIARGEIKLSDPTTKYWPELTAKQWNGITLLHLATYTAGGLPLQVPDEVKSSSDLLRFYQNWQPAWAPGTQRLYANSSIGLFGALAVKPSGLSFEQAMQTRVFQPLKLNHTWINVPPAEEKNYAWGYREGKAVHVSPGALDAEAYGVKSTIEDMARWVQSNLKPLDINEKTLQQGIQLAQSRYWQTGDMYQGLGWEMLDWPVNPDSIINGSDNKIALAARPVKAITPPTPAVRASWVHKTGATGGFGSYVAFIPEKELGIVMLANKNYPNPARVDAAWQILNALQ
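20 mM phosphate pH 7.0 + 0.01% (detergent screen) or 0.0001% Triton X-100; 5.3 nM AmpC reagent; cpd preinc 15 min RT; nitrocefin (800 uM stock) to start; A480 q20 s × 4 min; Activity was normalised to no-enzyme and no-compound control wells.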
AmpC inh detg: qHTS Inhibitors of AmpC Beta-Lactamase (assay with detergent); P00811; AmpC hydrolysis of nitrocefin, absorbance 480 nm, 0.01% Triton; Potency, µM (titrated, usually from 114 µM), actives largely listed as inhibitors; 370,000 tested, 0.041% active; further: nearly all actives have a fitted effect of over 25% in size
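20 mM phosphate pH 7.0 + 0.01% (detergent screen) or 0.0001% Triton X-100; 5.3 nM AmpC reagent; cpd preinc 15 min RT; nitrocefin (800 uM stock) to start; A480 q20 s × 4 min; Activity was normalised to no-enzyme and no-compound control wells.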
Sm TGR inh: qHTS Assay for the Inhibitors of Schistosoma Mansoni Peroxiredoxins; Schistosoma mansoni thioredoxin glutathione reductase (TGR), Q962Y6; purified TGR, DTNB reduction, TNB absorbance 405 nm; Potency, µM (top dose mostly 114 µM), hits mostly inhibitors; 360,000 tested, 3% active; AID 485364, 2010; further: nearly all actives have a fitted effect of over 60% in size
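TGR 20 nM + NADPH 100 uM (dispensed conc.), cpd preinc 15 min RT; start with NADPH (500 uM addition) then DTNB (15 mM addition). Kinetic TNB absorbance, 405 nm filter. Four-parameter Hill fit across titration.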
Hits are given with their value; . = inactive; ? = inconclusive; / = no result given; [ ] = another dose, or the depositor's remark. Rows were chosen to be rich in hits. Some 3.3% of all compounds tested hit in one or more screens of this group. The call rests on the fitted dose curve; in most records, active means well fitted curve in the direction sought with a large enough effect; inconclusive means small, poorly fitted or top-dose-only effect, or another doubt; inactive means no such curve, though single readings can be large; an effect the other way counts as inactive or inconclusive.

SMILES | AmpC no deterg | AmpC inh detg | Sm TGR inh
COc1ccc(-c2nc(CS(=O)CC(=O)NCc3ccc4c(c3)OCO4)c(C)o2)cc1 (stereo not drawn) | . | ? | .
O=C(NNS(=O)(=O)c1ccc(Cl)cc1)NC1CCCCC1 | . | . | .
Oc1c(Br)cc(Br)cc1Br | . | . | .
CCOC(=O)/C=C/C(=O)OCC(=O)Nc1ccc(OC)c(Cl)c1 | . | ? | 18µM
CCOC(=O)c1ccc(-c2ccc(C=O)o2)cc1 | . | . | .
O=C(Nc1ccc(F)cc1)c1nc(S(=O)(=O)Cc2ccccc2)ncc1Cl | . | . | 6.3µM
COC(=O)C1=COC(C)C2CN3CCc4c([nH]c5ccccc45)C3CC12 (stereo not drawn) | . | . | 79µM
Cc1noc(C)c1-c1ccc2ncnc(NCc3cccc(-c4ccccc4)c3)c2c1 | . | ? | .
CCOC(=O)c1c(-c2ccc(C)o2)csc1NC(=O)CSc1nnnn1-c1ccccc1 | 11µM | . | 5.6µM
Cc1sc2nc3ccc(NCc4ccco4)nn3c(=O)c2c1C | . | . | 35.5µM
CSc1nnc(-c2ccccc2)o1 | . | . | .
O=C(OCc1nnc(-c2ccccc2)o1)C1CC(=O)N(Cc2ccco2)C1 (stereo not drawn) | . | . | 14µM
CCc1ccc(C(C)NC(=S)NC2CCCCC2)cc1 (stereo not drawn) | . | . | .
Cc1ccc(/C=C2\C(=O)NC(=O)N(CCc3ccc(F)cc3)C2=O)s1 | . | . | ?
O=C(O)CCc1ccc(-c2ccc(F)cc2)n1CC(=O)O | . | . | ?
CCOC(=O)c1cc(-c2ccc(F)cc2)n(CCC(=O)NCc2ccc(C)cc2)c1C | / | . | .
Cc1ccccc1OCC(=O)N(Cc1ccc(C(C)C)cc1)C1CCS(=O)(=O)C1 (stereo not drawn) | / | . | .
CC1(C)CC(=O)c2cc(-c3nc(-c4ccc(Br)cc4)cs3)c(=O)n(-c3ccccc3)c2C1 | / | . | .
CCc1ccc(NC(=O)CSc2nc3c(c(=O)[nH]2)CN(Cc2ccc(C)cc2)CC3)cc1 | / | . | .
CCOC(=O)c1c(-c2ccc(C)o2)csc1NC(=S)NC(=O)c1cccs1 | . | . | .
O=C(COC(=O)C1CC1)c1c[nH]c2ccccc12 | . | ? | .
COc1ccc2c(c1O)-c1c(OC)c(OC)cc3c1[C@H](C2)N(C)CC3 | . | ? | .
COc1cc2c(cc1OC)CN(C(=O)c1ccco1)CC2 | . | . | ?
CNS(=O)(=O)c1ccc(OC)c(-c2nnc3c4ccccc4c(C)nn23)c1 | . | . | .
O=C(C1=C(O)C(=O)N(CCCN2CCOCC2)C1c1ccncc1)c1cc2ccccc2o1 (stereo not drawn) | . | ? | 45µM
SMILES | AmpC no deterg | AmpC inh detg | Sm TGR inh
c1ccc2c(c1)CCN(Cc1nnnn1Cc1ccc3c(c1)OCO3)C2 | . | . | .
NC1=NC(=O)C(CC(=O)c2ccc(Cl)cc2)S1 (stereo not drawn) | . | . | 20µM
O=C(O)CCc1ccc(-c2ccc(Cl)cc2)n1-c1cccc(C(F)(F)F)c1 | / | . | 25.1µM
CO/C=C\C=C/c1nnn(-c2ccc(Cl)cc2)n1 | 11µM | . | 8.9µM
CCCCc1nnc(SCc2cc(=O)c3cc(F)ccc3[nH]2)n1C | / | . | .
CCOC(=O)COc1ccc(S(=O)(=O)NCc2ccncc2)cc1 | . | . | .
CCn1ccc2cc(S(=O)(=O)N3CCC(C(=O)NCCOC)CC3)ccc21 | / | . | ?
COc1ccc(Nc2nc(-c3ccccc3O)nc3ccccc23)cc1 | 2µM | . | .
CC(C)NC(=O)CCS(=O)(=O)c1cccc2nonc12 | . | . | .
CCOc1ccc(NC(=O)c2oc3ccccc3c2NC(=O)Cc2cccs2)cc1 | / | . | .
COc1ccc2cc1Oc1ccc(cc1)C[C@H]1c3cc(c(OC)cc3CCN1C)Oc1c(OC)c(OC)cc3c1[C@@H](C2)N(C)CC3 | . | . | 35µM
CCn1c2ccccc2c2cc(NC(=O)COc3cc(C)ccc3C)ccc21 | / | . | .
COc1cc(CN2CCc3ccccc3C2)cc([N+](=O)[O-])c1O | . | . | .
COc1cc(NC(=O)C(CCSC)NS(=O)(=O)c2ccc3c(c2)oc(=O)n3C)cc(OC)c1 (stereo not drawn) | / | . | .
CCC(C)(C)n1nnnc1C(c1cc2ccc(OC)cc2[nH]c1=O)N1CCCCC1 (stereo not drawn) | . | . | .
Cc1coc2cc3oc(=O)c(CCC(=O)N4CCCCC4)c(C)c3cc12 | / | . | .
COc1cc2cc(CCCOC(=O)c3cc(OC)c(OC)c(OC)c3)oc(=O)c2cc1OC | . | / | /
Cc1ccc(NC(=O)CCS(=O)(=O)c2ccc3c(c2)oc(=O)n3C)c(Br)c1 | / | . | 32µM
CCOC(=O)N/N=C/c1ccc(N(CC)CC)cc1O | . | . | .
C=CCN1C=C2C(=O)C(C)(OC(=O)C3CCCC3)C(=O)C(c3ccccc3)=C2C=C1CCCC(=O)OC (stereo not drawn) | . | . | ?
CCOC(=O)c1cnc2c(C)c(Cl)ccc2c1Nc1ccc(N2CCOCC2)cc1 | / | . | .
CS/C(=C\[N+](=O)[O-])Nc1ccc(Cl)cc1 | . | . | 0.1µM
COc1ccc(NC(=O)Cn2ccn(-c3ccc(F)c(F)c3)c(=O)c2=O)cc1Cl | / | . | .
CC1=CC(C)(C)N2C(=O)C(=Nc3ccc(O)cc3)c3cccc1c32 | . | . | 10µM
COc1ccc(C2=NO[C@@H]3C(=O)N(c4ccc(C)cc4C)C(=O)[C@H]23)cc1OC | . | ? | 11µM
SMILES | AmpC no deterg | AmpC inh detg | Sm TGR inh
COc1ccc(N=Cc2ccc(CNS(=O)(=O)c3ccc(Cl)cc3)o2)cc1 | . | . | .
COC(=O)CCCC1=CC2=C(c3ccccc3)C(=O)C(C)(OC(=O)C3CCCC3)C(=O)C2=CN1CCc1ccccn1 (stereo not drawn) | . | . | 28µM
COc1ccccc1CNC(=O)Cn1c(=O)oc2cc(S(=O)(=O)N3CCC(C)CC3)ccc21 | / | ? | .
Cc1c(Cl)cccc1NS(=O)(=O)c1ccc(NS(=O)(=O)c2ccc3c(c2)OCCO3)cc1 | / | . | .
Cc1ccc(C2CC(=O)N(Cc3ccccc3F)c3c2c(C)nn3-c2nc(C)cc(C)n2)cc1 (stereo not drawn) | / | . | .
CC(=O)N=Cc1c(C)c(C#N)c(=O)n(C)c1O | . | . | .
CC(C)(C)c1ccc(S(=O)(=O)N2CCN(Cc3cc4c(cc3O)OCO4)CC2)cc1 | . | ? | 2.8µM
COc1cccc(C(=O)Nc2ccc(-n3nncc3-c3ccccc3)cc2)c1OC | / | . | .
COc1ccc(C)cc1NC(=O)c1cc2c(=O)n(Cc3cccnc3)ccc2nc1C | / | . | .
COc1cc(-n2c(N)c(C(=O)NCc3ccco3)c3nc4ccccc4nc32)cc(OC)c1OC | . | . | 25µM
COCCNC(=S)Nc1ccc(N2CCOCC2)c(S(=O)(=O)Nc2ccccc2OC)c1 | 10µM | . | .
Cc1nn(-c2ccccc2)c2nc(-c3ccco3)cc(C(=O)O)c12 | . | ? | ?
Cc1ccc(-n2nc(-c3cccnc3)cc2C(=O)N2CCOCC2)c(C)c1 | . | . | .
CCc1ccc(OCC(=O)Nc2ccc(S(=O)(=O)Nc3onc(C)c3C)cc2)cc1 | / | . | .
Cc1cc2nc(-c3cccnc3SCC(=O)NC3CC3)[nH]c2cc1C | .[11.4 µM] | ? | .
